Common to all, as to assay: yeast three-hybrid, YBZ-1, SC-Leu-His + 0.5 mM 3-AT, 4 days
What all share (conditions): tags: N-Gal4 AD-HA kept; label: inside an RPR1-promoter hybrid RNA with tandem MS2 sites; ssRNA

Assay [1] deals with PUM1 PUF domain R1-RYE (Homo sapiens, UniProt Q14671 828-1176, S863R;R864Y;Q867E). In outline: (§1)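 Matching RNA elements and Pumilio-1 PUF domain libraries, randomized at the three base-contacting residues of every repeat, were co-expressed from a centromeric plasmid in strain YBZ-1 (LexA–MS2 coat fusion, HIS3 reporter). The repeat regions were PCR-amplified and Illumina-sequenced from cells grown four days on SC-Leu (input) or SC-Leu-His + 0.5 mM 3-AT (selection). The interaction score is the log change in variant frequency from input to selection. It is computed in log2, with a pseudocount of 1 for absent variants.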

In assay [2] the target is PUM1 PUF domain R1-KDR (Homo sapiens, UniProt Q14671 828-1176, S863K;R864D;Q867R). In outline: as §1
For assay [3], the target named is PUM1 PUF domain R1-RGQ (Homo sapiens, UniProt Q14671 828-1176, S863R;R864G). The gist of the method:
as §1

Assay [4] concerns the target PUM1 PUF domain R4-INC (Homo sapiens, UniProt Q14671 828-1176, N971I;H972N;Q975C). The gist of the method: as §1
In assay [5] the target is PUM1 PUF domain R4-RHV (Homo sapiens, UniProt Q14671 828-1176, N971R;Q975V). The gist of the method:
as §1

The target in assay [6] is PUM1 PUF domain R4-FGS (Homo sapiens, UniProt Q14671 828-1176, N971F;H972G;Q975S). In outline: as §1
Assay [7] has as its target PUM1 PUF domain R7-RVI (Homo sapiens, UniProt Q14671 828-1176, S1079R;N1080V;E1083I). The gist of the method: as §1
In assay [8] the target is PUM1 PUF domain R5-KLC (Homo sapiens, UniProt Q14671 828-1176, C1007K;R1008L;Q1011C). In outline:
as §1

For assay [9], the target named is PUM1 PUF domain R5-LWR (Homo sapiens, UniProt Q14671 828-1176, C1007L;R1008W;Q1011R). In outline: as §1
Assay [10] concerns the target PUM1 PUF domain R5-GKC (Homo sapiens, UniProt Q14671 828-1176, C1007G;R1008K;Q1011C). The gist of the method: as §1
For assay [11], the target named is T1, PUM1 PUF domain R6-NRR (Homo sapiens, UniProt Q14671 828-1176, Y1044R;Q1047R).
T1 sequence: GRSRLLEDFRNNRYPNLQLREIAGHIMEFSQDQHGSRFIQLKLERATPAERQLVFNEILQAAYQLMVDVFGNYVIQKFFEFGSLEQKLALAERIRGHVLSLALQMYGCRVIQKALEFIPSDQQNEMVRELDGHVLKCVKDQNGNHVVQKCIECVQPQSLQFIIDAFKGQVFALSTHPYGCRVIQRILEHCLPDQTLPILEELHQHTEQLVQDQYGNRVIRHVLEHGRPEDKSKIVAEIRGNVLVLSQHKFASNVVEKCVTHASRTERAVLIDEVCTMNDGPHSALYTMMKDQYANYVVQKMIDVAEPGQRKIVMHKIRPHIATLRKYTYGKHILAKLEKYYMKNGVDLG
In outline:
as §1

In assay [12] the target is T2, PUM1 PUF domain R6-MWE (Homo sapiens, UniProt Q14671 828-1176, N1043M;Y1044W;Q1047E).
T2 sequence: T1 sequence with N216M, R217W, R220E
In outline:
as §1

The target in assay [13] is PUM1 PUF domain R3-FSE (Homo sapiens, UniProt Q14671 828-1176, C935F;R936S;Q939E). In outline:
as §1

The target in assay [14] is PUM1 PUF domain R3-MWS (Homo sapiens, UniProt Q14671 828-1176, C935M;R936W;Q939S). The gist of the method: as §1
For assay [15], the target named is PUM1 PUF domain R3-DFA (Homo sapiens, UniProt Q14671 828-1176, C935D;R936F;Q939A). The gist of the method:
as §1

Assay [16] has as its target PUM1 PUF domain R5-GFI (Homo sapiens, UniProt Q14671 828-1176, C1007G;R1008F;Q1011I). In outline: as §1
In assay [17] the target is PUM1 PUF domain R5-LWG (Homo sapiens, UniProt Q14671 828-1176, C1007L;R1008W;Q1011G). In outline: as §1
Assay [18] concerns the target T3, PUM1 PUF domain R6-CYL (Homo sapiens, UniProt Q14671 828-1176, N1043C;Q1047L).
T3 sequence: T1 sequence with N216C, R217Y, R220L
In outline:
as §1

Assay [19] addresses PUM1 PUF domain R8-YWK (Homo sapiens, UniProt Q14671 828-1176, N1122Y;Y1123W;Q1126K). The gist of the method: as §1
Assay [20] deals with PUM1 PUF domain R5-NSD (Homo sapiens, UniProt Q14671 828-1176, C1007N;R1008S;Q1011D). The gist of the method:
as §1

Where a chain is given by its changes, count along the chain named.

For “GGCUAGAACUAGUGGAUCCCCCGGCGCCCGGCGGCUCGAGCCCGGGUAAGUGUAAAUCGUCUGCAUGCCGCCGGGCGCCAUGCCUGCAGGUCGACUCUAGAAAACAUG”, the binding signal in assay [1] is 1.44 log2 enrichment (interaction score); in [2], 3.98 log2 enrichment (interaction score).

As to “GGCUAGAACUAGUGGAUCCCCCGGCGCCCGGCGGCUCGAGCCCGGGUAAGUGUAAAUUGUCUGCAUGCCGCCGGGCGCCAUGCCUGCAGGUCGACUCUAGAAAACAUG”, the binding signal in assay [1] was 2.61 log2 enrichment (interaction score); in [3] it was 2.29 log2 enrichment (interaction score).

Turning to “GGCUAGAACUAGUGGAUCCCCCGGCGCCCGGCGGCUCGAGCCCGGGUAAGUGUAUAUAGUCUGCAUGCCGCCGGGCGCCAUGCCUGCAGGUCGACUCUAGAAAACAUG”, the binding signal in assay [4] is 4.14 log2 enrichment (interaction score); in [5] it was 4.8 log2 enrichment (interaction score); in [6] it was 2.78 log2 enrichment (interaction score).

Turning to “GGCUAGAACUAGUGGAUCCCCCGGCGCCCGGCGGCUCGAGCCCGGGUAAGUUUAAAUAGUCUGCAUGCCGCCGGGCGCCAUGCCUGCAGGUCGACUCUAGAAAACAUG”, the binding signal in assay [7] was 2.39 log2 enrichment (interaction score).

“GGCUAGAACUAGUGGAUCCCCCGGCGCCCGGCGGCUCGAGCCCGGGUAAGUGUACAUAGUCUGCAUGCCGCCGGGCGCCAUGCCUGCAGGUCGACUCUAGAAAACAUG”: the binding signal was 2.18 log2 enrichment (interaction score) in assay [5] and 2.32 log2 enrichment (interaction score) in assay [6].

In the case of “GGCUAGAACUAGUGGAUCCCCCGGCGCCCGGCGGCUCGAGCCCGGGUAAGUGUCAAUAGUCUGCAUGCCGCCGGGCGCCAUGCCUGCAGGUCGACUCUAGAAAACAUG”, the binding signal in assay [8] was 2.5 log2 enrichment (interaction score); in assay [9], 3.23 log2 enrichment (interaction score); in assay [10], 2.56 log2 enrichment (interaction score).

Take “GGCUAGAACUAGUGGAUCCCCCGGCGCCCGGCGGCUCGAGCCCGGGUAAGUGCAAAUAGUCUGCAUGCCGCCGGGCGCCAUGCCUGCAGGUCGACUCUAGAAAACAUG”: the binding signal in assay [11] was 4.48 log2 enrichment (interaction score).

Consider “GGCUAGAACUAGUGGAUCCCCCGGCGCCCGGCGGCUCGAGCCCGGGUAAGUGGAAAUAGUCUGCAUGCCGCCGGGCGCCAUGCCUGCAGGUCGACUCUAGAAAACAUG”, for which the binding signal in [12] was 4.52 log2 enrichment (interaction score).

As for “GGCUAGAACUAGUGGAUCCCCCGGCGCCCGGCGGCUCGAGCCCGGGUAAGUGUAAGUAGUCUGCAUGCCGCCGGGCGCCAUGCCUGCAGGUCGACUCUAGAAAACAUG”, the binding signal was 3.22 log2 enrichment (interaction score) in assay [13] and 5.62 log2 enrichment (interaction score) in assay [14].

For the sequence “GGCUAGAACUAGUGGAUCCCCCGGCGCCCGGCGGCUCGAGCCCGGGUAAGUGUAAAUAGUCUGCAUGCCGCCGGGCGCCAUGCCUGCAGGUCGACUCUAGAAAACAUG”, the binding signal in assay [10] is 0.78 log2 enrichment (interaction score); in [15] it was 6.17 log2 enrichment (interaction score); in assay [16], 6.14 log2 enrichment (interaction score); in assay [11] it was 4.3 log2 enrichment (interaction score); in assay [17], 2.19 log2 enrichment (interaction score); in assay [5], 2.5 log2 enrichment (interaction score). In addition, the binding signal in assay [6] was 0.95 log2 enrichment (interaction score).

Take “GGCUAGAACUAGUGGAUCCCCCGGCGCCCGGCGGCUCGAGCCCGGGUAAGUGAAAAUAGUCUGCAUGCCGCCGGGCGCCAUGCCUGCAGGUCGACUCUAGAAAACAUG”: in assay [18], the binding signal was 5.18 log2 enrichment (interaction score).

“GGCUAGAACUAGUGGAUCCCCCGGCGCCCGGCGGCUCGAGCCCGGGUAAGCGUAAAUAGUCUGCAUGCCGCCGGGCGCCAUGCCUGCAGGUCGACUCUAGAAAACAUG”: the binding signal in assay [19] is 2.04 log2 enrichment (interaction score).

As for “GGCUAGAACUAGUGGAUCCCCCGGCGCCCGGCGGCUCGAGCCCGGGUAAGUGUUAAUAGUCUGCAUGCCGCCGGGCGCCAUGCCUGCAGGUCGACUCUAGAAAACAUG”, the binding signal is 4.22 log2 enrichment (interaction score) in assay [20] and 3.88 log2 enrichment (interaction score) in assay [17].

Values taken from publication PMC8384837, “Expanding the binding specificity for RNA recognition by a PUF domain”.
